Out of some 360,000 compounds screened, about 25,000 (6.9%) were called active. Not shown: some 9% with an inconclusive outcome. The entries come from a sample that favours actives as a whole. A number with no mark means an inactive call. The call rests on the fitted dose curve; in most records, active means well fitted inhibition curve with a large enough effect; inconclusive means small, poorly fitted or top-dose-only effect; inactive means flat fitted curve, though single readings scatter.
Biological target: Luciferin 4-monooxygenase (Photinus pyralis) (UniProt P08659)
Assay: qHTS profiling assay for firefly luciferase inhibitor/activator using purifed enzyme and Km concentrations of substrates (counterscreen for miR-21 project); further: nearly all actives have a fitted effect of over 55% in size;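 on activity change, negative = inhibition: plate controls were vehicle for no effect and reference inhibitor for full effect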
Settings: purified FLuc, luminescence inhibition; series mostly up to 57.5 µM; activity change, negative = inhibition: at the top concentration
Method in brief: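 Biochemical qHTS of compounds, final roughly 60 µM downward over six points, against 10 nM purified firefly luciferase using Km concentrations of substrates (10 uM D-luciferin, 10 uM ATP) in Tris acetate pH 7.5 buffer; luminescence output.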
Potency means the concentration at half of the fitted maximal effect.

Sequence of Luciferin 4-monooxygenase (Photinus pyralis) (P08659 whole entry, looked up): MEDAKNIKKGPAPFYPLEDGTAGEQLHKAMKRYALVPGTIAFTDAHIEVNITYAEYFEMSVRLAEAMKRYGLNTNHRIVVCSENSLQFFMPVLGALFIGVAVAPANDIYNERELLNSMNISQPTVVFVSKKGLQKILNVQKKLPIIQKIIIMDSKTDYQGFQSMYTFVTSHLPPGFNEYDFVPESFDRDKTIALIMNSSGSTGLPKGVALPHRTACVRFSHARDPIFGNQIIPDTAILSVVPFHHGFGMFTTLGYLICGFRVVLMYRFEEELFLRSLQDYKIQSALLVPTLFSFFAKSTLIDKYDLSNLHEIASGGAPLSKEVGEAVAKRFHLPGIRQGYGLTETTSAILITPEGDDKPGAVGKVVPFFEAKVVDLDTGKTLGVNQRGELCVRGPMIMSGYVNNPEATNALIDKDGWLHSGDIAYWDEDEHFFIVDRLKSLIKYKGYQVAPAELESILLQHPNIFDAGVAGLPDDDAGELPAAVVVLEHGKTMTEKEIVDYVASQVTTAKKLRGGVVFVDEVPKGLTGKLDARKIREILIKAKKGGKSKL

SMILES | activity change, negative = inhibition | Potency
CCOC(=O)c1cc(C(C)C)sc1NC(=O)COC(=O)c1nccnc1N | 12.3% | –
CCc1cc2c(cc3c(=O)n(CC(=O)NCc4cccc(Cl)c4)nc(CC)n32)s1 | -3.11% | –
Cc1[nH]c2c(C(=O)N3CCCC(CCC(=O)NCc4ccccc4F)C3)cccc2c1C (centres undefined) | -17.2% | –
CCN(C(=O)CSc1nnc(-c2ccc(OC(F)F)cc2)n1N)C1CCS(=O)(=O)C1 (centres undefined) | -1.63% | –
CC(CO)N1CCS(=O)(=O)CC1 (centres undefined) | 5.19% | –
CCc1ccccc1NC(=O)c1ccc(F)c(S(=O)(=O)NC2CCCCCC2)c1 | -2.22% | –
COc1ccc(OC)c(NC(=O)c2cnn(-c3ccccc3Cl)c2NC(=O)c2ccco2)c1 | 5.56% | –
COC(=O)c1cc(NC(=O)CCS(=O)(=O)c2cc(Br)cc3c2N(C(=O)C2CC2)CC3)cc(C(=O)OC)c1 | -5.07% | –
CCN1/C(=C/C(=S)Nc2ccccc2)Sc2ccccc21 | – | 10.7 µM (active)
O=S(=O)(Nc1ccccc1)c1ccc(NS(=O)(=O)c2cccs2)cc1 | 0.235% | –
CCCCN(CC(=O)Nc1cccc(S(=O)(=O)N2CCCC2)c1)Cc1nc2ccccc2c(=O)[nH]1 | -1.73% | –
Cc1ccc(OC(=O)c2cc3ccccc3o2)cc1 | – | 0.757 µM (active)
COc1ccc(Cn2ccnc2SCC(=O)NCc2ccco2)cc1 | – | inactive
O=C(Nc1ccc2oc(-c3ccc4ccccc4c3)nc2c1)c1cccs1 | – | 5.36 µM (active)
CCc1ccc(N(CC(=O)NCc2cccnc2)S(=O)(=O)c2ccccc2)cc1 | – | 0.135 µM (active)
O=C(c1ccc2c(c1)N(Cc1ccccc1F)C(=O)c1ccccc1S2(=O)=O)N1CCOCC1 | -3.29% | –
CCc1nc2sc(C(=O)O)c(N)c2c2c1CCCC2 | -2.9% | –
CC(=O)c1ccc(S(=O)(=O)Nc2ccc(-c3ccc4nncn4n3)cc2)cc1 | 6.25% | –
COc1cc(CN(C(=O)c2ccccc2Br)c2ccccn2)cc(OC)c1OC | 7.3% | –
COC(=O)c1oc2ccc(Br)cc2c1NC(C)=O | 1.34% | –
CC(C)c1nc2oc3c(N4CCN(C)CC4)ncnc3c2c2c1CCC2 | 2.2% | –
CC(=O)N1CCCc2ccc(NS(=O)(=O)c3ccc(F)cc3F)cc21 | -3.32% | –
CCOc1ccc(NC(=O)c2cc3c(=O)n(Cc4cccs4)ccc3nc2C)cc1 | -9.25% | –
CC(=O)Nc1ccc(SC[C@H](Cc2ccccc2)N2CC[C@@H](C)CCC2=O)cc1 | 4.86% | –
COc1ccc(-c2cc(-c3ccc(F)cc3)nc3c2COc2ccccc2-3)cc1 | 2.55% | –
CCOc1ccc(-c2nc(C)sc2CC(=O)O)cc1 | -4.12% | –

SMILES | activity change, negative = inhibition | Potency
COc1ccccc1N=C1SC(C)CN1C(=O)C1CCC1 (centres undefined) | 1.9% | –
COc1cccc(-c2nc(S(=O)(=O)c3ccc(C)cc3)c(NCc3ccccc3)o2)c1 | 3.23% | –
COc1ccc(OCc2cc(C(=O)N3CCCC3)no2)c2ccccc12 | – | 9.53 µM (active)
O=C(NCCN1CCCC(O)C1)c1cc(COc2c(F)cccc2F)on1 (centres undefined) | -0.38% | –
Cc1ccc(/C=N/NC(=O)Cn2nc(C)c(Br)c2C)o1 | 3.49% | –
COc1ccc(NC(=O)c2ccc(C#CC(C)(C)O)cc2)cc1 | -18.6% | –
Cc1ccc(NC(=O)Nc2ccc3oc(C)nc3c2)cc1 | – | 1.2 µM (active)
CC(=O)NC(c1cccs1)c1cc(Br)c2cccnc2c1O (centres undefined) | -0.554% | –
O=C(Nc1ccncc1)c1c(F)cccc1F | -3.22% | –
CCc1ccc(C2C(C(=O)Nc3ccccc3)=C(C)Nc3c(C(=O)Nc4ccc(C)cc4)cnn32)cc1 (centres undefined) | -4.9% | –
CCOC(OCC)c1ccc(/C=C\c2nccc(N)n2)cc1 | – | 8.49 µM (active)
O=C(CCc1ccccc1Cl)Nc1ccc(S(=O)(=O)Nc2nccs2)cc1 | 0.725% | –
COc1ccc(N2CCN(C(=O)CSCc3nc(-c4ccccc4Cl)oc3C)CC2)cc1 | -11.4% | –
CN1CCc2ccccc2C1Cc1ccccc1NC(=O)c1sc2ccccc2c1Cl (centres undefined) | -3.51% | –
CC1CC(C)CN(C(=O)COC(=O)c2ccc3ncsc3c2)C1 (centres undefined) | -5.66% | –
O=C(NCC(=O)N(Cc1cccs1)C(C(=O)NC1CCCCC1)c1ccco1)c1cccs1 (centres undefined) | 0.0391% | –
CC1CCC(C(C)C)C(=O)/C1=C\c1ccc(NC(=O)CCC(=O)O)cc1 (centres undefined) | – | 16.9 µM (active)
CCc1ccccc1NC(=O)CSc1nnc(-c2ccccc2)c(-c2ccccc2)n1 | -4.53% | –
CCc1ccc(CNCc2c(C(=O)O)n(Cc3ccc(F)cc3Cl)c3cc(OC)ccc23)cc1 | -6.35% | –
O=C(CN1C2=NCCN2c2ccccc21)c1cccs1 | 5.98% | –
CC(=O)CSc1nnc(CSc2ncccn2)n1C1CCCCC1 | -0.437% | –
CCN(CC)c1cc(NC2CCCCC2)c2c3c(onc13)-c1ccccc1C2=O | -3.88% | –
CSc1ncc(C(=O)NCCCc2ccccc2)c(C)n1 | -4.77% | –
OCCN1CCN(C(=S)c2ccc(-c3ccccc3)cc2)CC1 | -14.4% | –
O=C(CCNC(=O)c1ccc(Br)cc1)Nc1cccc(S(=O)(=O)N2CCCCC2)c1 | -4.3% | –
Cc1ccc2cc(/C=N/Nc3ccc(C(=O)O)cc3)c(Cl)nc2c1 | – | 0.151 µM (active)

SMILES | activity change, negative = inhibition | Potency
Nc1nc(SCC(=O)Nc2ccc(Cl)c([N+](=O)[O-])c2)n[nH]1 | -12.4% | –
CSc1ccccc1C(=O)OCC(=O)N1CCN(C(C)=O)CC1 | -2.52% | –
Cc1ccc(CN2CCCOCCS2(=O)=O)cc1 | -0.0995% | –
CC1CCCC(C)N1C(=O)CN1CCN(c2nc(-c3ccc(F)cc3)cs2)CC1 (centres undefined) | -6.06% | –
CCc1ccccc1NC(=O)c1sc2nc3c(cc2c1N)CN(Cc1ccccc1)CC3 | -6% | –
c1csc(-c2cn3c(n2)SCC3)c1 | -22.6% | –
CCCCN(CCCNC(=O)c1cc(Nc2ccccc2OC)nc2ccccc12)c1ccccc1 | -5.87% | –
COc1cccc(OCC(=O)Nc2ccccc2C(N)=O)c1 | – | 4.78 µM (active)
CCc1cnc2c(c1SCC(=O)c1ccccc1)c(=O)n(C)c(=O)n2C | 0.976% | –
CCN(CC)c1ccc2cc(C(N)=O)/c(=N\NC(=O)c3ccncc3)oc2c1 | – | 16.9 µM (active)
Cc1ccn2cc(-c3nonc3C)cc2c1 | – | 26.9 µM (active)
CSc1ccccc1OCc1cc(C(=O)N(C)CCc2c(C)n[nH]c2C)no1 | -1.04% | –
O=C(O)c1cccc(N=NN2CCCCCC2)c1 | – | 6.75 µM (active)
OC(c1nc2ccc(F)cc2[nH]1)C(O)c1nc2ccc(F)cc2[nH]1 (centres undefined) | -2.89% | –
Cc1ccc(NC(=O)NC2CCCCC2)cc1S(=O)(=O)N1CCOCC1 | -17% | –
CCOc1ccc(C(=O)NCC(=O)N2CCCCCCC2)cc1OCC | 0.971% | –
CC(Sc1nc(-c2ccccc2)cc(C(F)(F)F)n1)C(=O)Nc1ccc2c(c1)OCO2 (centres undefined) | 0.268% | –
COc1ccccc1CNC(=O)c1ccc(CS(=O)c2ccccc2Cl)o1 (centres undefined) | 6.69% | –
Cc1ccc(NC(=O)c2cc3ccccc3o2)cc1 | – | 3.38 µM (active)
Cc1ccc(CN(C(=O)c2ccccc2[N+](=O)[O-])c2ccccn2)cc1 | 2.1% | –
O=C(COC(=O)/C=C/c1cccs1)NC1CCCCC1 | 0.481% | –
O=C(COc1ccc(Cl)cc1)N(Cc1ccco1)Cc1ccco1 | -19.8% | –
CCOc1ccc(C(=O)Nc2nccs2)cc1[N+](=O)[O-] | -17.8% | –
CS(=O)(=O)N1CCN(C(=O)c2cc3ccccc3oc2=O)CC1 | -0.589% | –
COCCNC(=O)c1ccc2c(c1)N(Cc1cccc(Cl)c1)C(=O)c1ccccc1S2(=O)=O | 2.89% | –
COc1ccc(C(=O)Nc2nncs2)c(OC)c1 | – | 8.49 µM (active)

SMILES | activity change, negative = inhibition | Potency
CC(C)(C)c1ccc(/C=C2\Oc3c(ccc(O)c3CN3CCN(CCO)CC3)C2=O)cc1 | -7.13% | –
Nc1nc(SCCOc2ccccc2)n[nH]1 | 0.694% | –
Cc1ccc(OCCSc2nc(C)c(Cc3ccccc3)c(=O)[nH]2)cc1 | -5.18% | –
CC(=O)Nc1ccc(S(=O)(=O)Nc2cccc(NC(=O)C(C)(C)C)c2)cc1 | 0.526% | –
Cc1cc(NC(=O)COc2ccc(Cl)cc2Cl)n(CCC#N)n1 | – | 19 µM (active)
O=C(c1cc(-c2ccc(Cl)cc2)on1)N1CCN(c2ccccc2)CC1 | – | 10.7 µM (active)
CSc1ccc(Cl)c(C(=O)OCC(=O)N2CCNC2=O)c1 | -4.07% | –
Cc1ccnc(Nc2nc3ccccc3s2)n1 | – | 1.9 µM (active)
COc1ccc(Cn2ccnc2SCC(=O)Nc2ccc3c(c2)OCO3)cc1 | -1.75% | –
Cc1ccccc1-c1cc(C(=O)NCc2cccs2)n(CC2CC(c3cccnc3)=NO2)n1 (centres undefined) | -1.1% | –
CN(C)c1cccc(C(=O)Nc2nc3ccc(S(=O)(=O)NC(C)(C)C)cc3s2)c1 | -12.4% | –
Cc1ccc2cccc(NC(=O)c3cccc4ccccc34)c2n1 | -2.45% | –
COc1ccc(C(=O)Nc2ccnn2C2CCN(Cc3ccncc3)CC2)cc1 | -1.5% | –
O=C(Nc1ccccc1)Nc1ccccc1C(=O)NCc1ccco1 | – | 15.1 µM (active)
Cc1cccc(C(=O)N2CCc3cc(CNC(=O)Cc4ccc(F)cc4)ccc32)c1 | -24% | –
CCN(C(=O)CSc1nnc(C)n2c1cc1occc12)c1ccccc1 | -7.06% | –
O=c1oc(-c2ccco2)nc2sc3c(c12)CCCCC3 | – | 0.675 µM (active)
O=C(O)CCC(=O)Nc1ccc(N2CCOCC2)cc1 | -7.99% | –
FC(F)(F)c1cccc(NC(=S)Nc2cccc(Cl)c2)c1 | 1.4% | –
COc1cc(OC)c(NC(=O)Cc2ccc(-n3c(C)nc4cccnc43)cc2)cc1Cl | -14.7% | –
CCOc1ccc(CNCCSc2nnnn2C)cc1 | 6.42% | –
COc1ccc(NC(=O)Cn2cc(C(=O)c3ccncc3)c(=O)c3cc(C)ccc32)cc1Cl | 5.88% | –
Cc1ccccc1CNC(=O)Cn1c(C)c2cnn(-c3ccccc3)c(=O)c2c1C | 1.72% | –
CC(C)c1ccc(NC(=O)Cn2ncc3ccccc32)cc1 | – | 10.7 µM (active)
CCOc1ccccc1/C=N/Nc1nc2ccccc2o1 | -1.3% | –
COc1cccc(Cn2c(CNS(=O)(=O)c3ccc(Cl)s3)nc3cccnc32)c1 | -12.6% | –

— PubChem BioAssay AID588342 (National Center for Advancing Translational Sciences (NCATS), 2011)
